PubChem BioAssay (NCATS)
Results filed as inconclusive are left out. Entries that show only a call come without a potency. Active and inactive are the calls of the source. Calls follow the shape of the dose curve; as a rule, active = well fitted inhibition curve with a large enough effect; inconclusive = small, poorly fitted or top-dose-only effect; inactive = flat fitted curve, though single readings scatter.

experiment: qHTS of Trypanosoma Brucei Inhibitors: LOPAC Validation (AID 624147); settings: purified enzyme assay, luminescence, 45 min; series mostly up to 57.5 µM
Excerpt: Members of the Trypanosomatidae family of parasitic protozoans cause a spectrum of diseases throughout the tropical and subtropical world. Sleeping sickness, caused by two subspecies of Trypanosoma brucei, is endemic to areas of sub-Saharan Africa, while Chagas' disease, a manifestation of Trypanosoma cruzi infection, is prevalent throughout Central and South America. In addition, many species of Leishmania are responsible for a range of cutaneous and visceral diseases, causing ulcers, destructive lesions and kalaazar, a lethal infection of the viscera. These diseases cause severe public health and economic burdens on populations that are often already caught in a tragic cycle of poverty, poor nutrition and disease. Collectively, parasites of the trypanosomatid family infect 30 million people worldwide (~500 million live in endemic areas), and account for ~130K deaths annually. Existing treatments have developed little in the past 50 years, and suffer from toxicity, poor efficacy and resistance; the goal of this project is to develop lead drugs that will be suitable for entry into pre-clinical trials.
Glycolysis in axenically cultured T. cruzi, representing the intracellular pathogenic stage, is also essential for these parasites. {Engel, 1987} This project aims to discover and optimize selective inhibitors of the glycolytic enzyme pyruvate kinase (PYK) from Trypanosoma brucei, the parasite that causes sleeping sickness. […] Trypanosomatid PYKs show significant differences from their human counterparts including only 47-50% sequence identity and different allosteric and activation properties.{Callens, 1992} To this end, a qHTS was done against the MLSMR to discover inhibitors.
NIH Molecular Libraries Probe Production Network [MLPCN]
NIH Chemical Genomics Center [NCGC]
PI Name: Malcolm Walkinshaw, University of Edinburgh
2 uL of TbPYK/substrate buffer (columns 1-3, 5-48) are dispensed into Greiner white solid bottom 1536-well assay plates; column 4 receives only TEA buffer as 0x TbPYK controls. Compounds are then transferred via Kalypsys pin tool equipped with 1536-pin array (10 nL slotted pins, V&P Scientific, San Diego, CA). Following addition of compound, 2 uL of ADP (130 uM final concentration, all columns) is added to initiate the reaction. The plates are then incubated at room temperature for 45 minutes. Kinase-Glo Plus reagent is added (3 uL) and plates incubated for 10 minutes, before being transferred to a ViewLux high-throughput CCD imager (PerkinElmer) wherein single end-point measurements of luminescence are acquired using a clear filter. All reagents are diluted in an assay buffer consisting of 50 mM TEA (pH 7.2), 100 mM KCl, 10 mM MgCl2, 0.05% BSA and 0.01% Tween-20.
All screening operations will be performed on a fully integrated robotic system (Kalypsys, San Diego, CA) containing one RX-130 and two RX-90 anthropomorphic robotic arms (Staeubli, Duncan, SC). Library plates will be screened starting from the lowest and proceeding to the highest concentration. Vehicle-only plates, with DMSO being pin-transferred to columns 5-48, will be inserted uniformly at the beginning and the end of each library in order to monitor and record any shifts in the background, which can be affected by reagent dispensers or loss in enzyme activity over time. Screening data will be corrected, normalized, and concentration-effect relationships will be derived by using publicly-available curve fitting algorithms developed in-house (http://ncgc.nih.gov/pub/openhts).
Potency is read from the fitted curve at half-maximal effect.

Question: For `C=CCN1CCC23c4c5ccc(O)c4O[C@H]2C(=O)CC[C@@]3(O)C1C5` (stereo not given in full), which Potency is on record?
Answer: inactive

Question: With `CCCN1CC[C@@H]2c3cc(O)ccc3CC[C@@H]21` as the compound, how does the Potency read?
Answer: inactive

Question: Which Potency does the source give for `CN1CCc2cccc(Cl)c2CC1` here?
Answer: inactive

Question: Which Potency does the source give for `NCC(CP(=O)(O)O)c1ccc(Cl)cc1` (stereo not given) here?
Answer: inactive

Question: Which Potency does the source give for `CCCn1c(=O)c2[nH]c(C3CCCC3)nc2n(CCCOC(=O)c2ccc(S(=O)(=O)F)cc2)c1=O` here?
Answer: inactive

Question: For `Cc1[nH]c2ccc(O)cc2c1CCN`, which Potency is on record?
Answer: inactive

Question: Which Potency does the source give for `C[C@]12Cc3cn4c(nc3C=C1CCC1C2CC[C@@]2(C)[C@H]1CC[C@@]2(O)C#N)nc1ccccc14` (stereo not given in full) here?
Answer: inactive

Question: For `CCCN(CCC)[C@H]1CCc2c(F)ccc(O)c2C1`, which Potency is on record?
Answer: inactive

Question: With `CC(C)[C@@]1(NC(=O)[C@@H]2C[C@@H]3c4cccc5[nH]cc(c45)C[C@H]3N(C)C2)O[C@@]2(O)[C@@H]3CCCN3C(=O)[C@H](Cc3ccccc3)N2C1=O` as the compound, how does the Potency read?
Answer: inactive

Question: With `CCN1C[C@@]2(COC)C3[C@@H](OC)C4[C@@H]1C3([C@@H]1C[C@]3(O)[C@H](OC(=O)c5ccccc5)[C@@H]1[C@]4(OC(C)=O)[C@@H](O)[C@@H]3OC)[C@H](OC)C[C@H]2O` as the compound, how does the Potency read?
Answer: inactive

Question: For `CCCn1c(C)c(C(=O)c2ccc3ccccc3c2)c2ccccc21`, which Potency is on record?
Answer: inactive

Question: With `Cc1o[nH]c(=O)c1CC(N)C(=O)O` (stereo not given) as the compound, how does the Potency read?
Answer: inactive

Question: Which Potency does the source give for `CCCN(CCC)C1Cc2cc(OC)c(OC)cc2C1` here?
Answer: inactive

Question: Which Potency does the source give for `Clc1ccc(N2CC3CCC(C2)N3)nn1` here?
Answer: inactive

Question: With `C[N+]1(C)CCOC(O)(c2ccc(-c3ccc(C4(O)C[N+](C)(C)CCO4)cc3)cc2)C1` (stereo not given) as the compound, how does the Potency read?
Answer: inactive

Question: With `O=[N+]([O-])c1ccc2nc(N3CCNCC3)ccc2c1` as the compound, how does the Potency read?
Answer: inactive

Question: Which Potency does the source give for `OC1CCCCC1N1CCC(c2ccccc2)CC1` (stereo not given) here?
Answer: inactive

Question: With `C[C@H](N)Cc1cccc(C(F)(F)F)c1` as the compound, how does the Potency read?
Answer: inactive

Question: With `C[N+](C)(C)CCOC(=O)CBr` as the compound, how does the Potency read?
Answer: inactive

Question: For `CC(N)Cc1c[nH]c2ccc(O)cc12` (stereo not given), which Potency is on record?
Answer: inactive

Question: For `NC(N)=Nc1ccc2[nH]c3c(c2c1)C[C@@]1(O)[C@H]2Cc4ccc(O)c5c4[C@@]1(CCN2CC1CC1)[C@H]3O5`, which Potency is on record?
Answer: inactive

Question: With `C[N+](C)(C)CC#CCN1CCCC1=O` as the compound, how does the Potency read?
Answer: inactive

Question: For `COc1ccc2[nH]c3c(c2c1)CCNC3`, which Potency is on record?
Answer: inactive

Question: With `O=C1CC[C@@]2(O)C3Cc4ccc(O)c5c4C2(CCN3CC2CC2)[C@H]1O5` (stereo not given in full) as the compound, how does the Potency read?
Answer: inactive

Question: For `CC(=O)OCC1=C(C(=O)O)N2C(=O)[C@@H](NC(=O)CCC[C@@H](N)C(=O)O)[C@H]2SC1`, which Potency is on record?
Answer: inactive

Question: Which Potency does the source give for `CCOC(=O)c1ncn2c1[C@@H]1CCCN1C(=O)c1cc(OC)ccc1-2` here?
Answer: inactive

Question: With `CC12NC(Cc3ccccc31)c1ccccc12` (stereo not given) as the compound, how does the Potency read?
Answer: inactive

Question: Which Potency does the source give for `CC(N)[C@H](O)c1ccc(O)c(O)c1` (stereo not given in full) here?
Answer: inactive

Question: Which Potency does the source give for `O=S1(=O)N(CCN2CC=C(c3c[nH]c4cc(F)ccc34)CC2)c2cccc3c2N1CCC3` here?
Answer: inactive

Question: With `COc1ccc2c(c1)c(CCN1CCOCC1)c(C)n2C(=O)c1cccc(Cl)c1Cl` as the compound, how does the Potency read?
Answer: inactive

Question: With `C[C@@H]1[C@@H]2Cc3ccc(O)cc3[C@@]1(C)CCN2CC1CC1` as the compound, how does the Potency read?
Answer: inactive

Question: Which Potency does the source give for `C=CCN1CC[C@]23c4c5ccc(O)c4O[C@H]2/C(=N/NC(=O)c2ccccc2)CC[C@@]3(O)[C@H]1C5` here?
Answer: inactive

Question: Which Potency does the source give for `O=c1c2ccccc2[se]n1-c1ccccc1` here?
Answer: 19 µM (active)

Question: For `N[C@@]1(C(=O)O)CC[C@@H](C(=O)O)C1`, which Potency is on record?
Answer: inactive

Question: With `CCNC(=O)[C@H]1O[C@@H](n2cnc3c(N)ncnc32)[C@H](O)[C@@H]1O` as the compound, how does the Potency read?
Answer: inactive

Question: With `NC(C(=O)O)c1cc(=O)[nH]o1` (stereo not given) as the compound, how does the Potency read?
Answer: inactive

Question: For `Clc1cc(I)cc(Cl)c1NC1=NCCN1`, which Potency is on record?
Answer: inactive

Question: With `C#CCN[C@H](C)Cc1ccccc1` as the compound, how does the Potency read?
Answer: inactive

Question: With `COC(=O)N1CCN(C(=O)Cc2ccc(Cl)c(Cl)c2)C(CN2CCCC2)C1` (stereo not given) as the compound, how does the Potency read?
Answer: inactive

Question: For `c1ccc2c(N3CCNCC3)cccc2c1`, which Potency is on record?
Answer: inactive
